Data reported in the supplement of paper PMC8975748.
Structures can show the parent of a compound that is named as a salt. ± gives the standard deviation of the averaged measurements.

How the values were obtained:
[1] = tested on: Saccharomyces cerevisiae BY4741 SeMeCo community; assay: mean cell size (pixel area) (pixels); higher = larger cells; conditions: 10 µM; 24 h; SM minimal medium
How it was run: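 In this assay, mean cell pixel area per well was obtained from automated confocal images of paraformaldehyde-fixed yeast analysed in Harmony. The cells were a Saccharomyces cerevisiae BY4741 community with four plasmids, each complementing one auxotrophy and carrying a fluorescent marker, grown for 24 h in SM medium with drug at a final 10 µM in 384-well plates. Values are averaged across 3 replicates. Same SeMeCo high-content imaging drug screen: Selleck FDA-approved drugs at 10 µM, 24 h in SM medium, 384-well plates, 3 replicates.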

[2] = tested on: Saccharomyces cerevisiae BY4741 SeMeCo community; assay: z-score of prototroph abundance vs DMSO median; higher = larger share of this subpopulation than in DMSO controls; conditions: 10 µM; 24 h; SM minimal medium; subpopulation (auxotrophy): Prototroph
How it was run: (§1)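 Cells of a Saccharomyces cerevisiae BY4741 community, carrying four plasmids that each restored one auxotrophy and encoded a distinct fluorescent protein, were pre-grown overnight to OD600 1.0 and diluted to 0.3. A 70 µl volume was added to 384-well plates acoustically predosed with library drugs (10 µM final) and grown 24 h in minimal SM medium. After paraformaldehyde fixation, automated confocal microscopy was used, with single-auxotroph fluorescent strains for thresholds and autofluorescence correction. The abundance of each subpopulation was scored as a z-score against the vehicle-well median.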

[3] = tested on: Saccharomyces cerevisiae BY4741 SeMeCo community; assay: z-score of subpopulation abundance vs DMSO median, subpopulation auxotrophic for L; higher = larger share of this subpopulation than in DMSO controls; conditions: 10 µM; 24 h; SM minimal medium; subpopulation (auxotrophy): L
How it was run: as §1

[4] = tested on: Saccharomyces cerevisiae BY4741 SeMeCo community; assay: z-score of subpopulation abundance vs DMSO median, subpopulation auxotrophic for U; higher = larger share of this subpopulation than in DMSO controls; conditions: 10 µM; 24 h; SM minimal medium; subpopulation (auxotrophy): U
How it was run: as §1

[5] = tested on: Saccharomyces cerevisiae BY4741 SeMeCo community; assay: z-score of subpopulation abundance vs DMSO median, subpopulation auxotrophic for H; higher = larger share of this subpopulation than in DMSO controls; conditions: 10 µM; 24 h; SM minimal medium; subpopulation (auxotrophy): H
How it was run: as §1

[6] = tested on: Saccharomyces cerevisiae BY4741 SeMeCo community; assay: z-score of subpopulation abundance vs DMSO median, subpopulation auxotrophic for LU; higher = larger share of this subpopulation than in DMSO controls; conditions: 10 µM; 24 h; SM minimal medium; subpopulation (auxotrophy): LU
How it was run: as §1

[7] = tested on: Saccharomyces cerevisiae BY4741 SeMeCo community; assay: z-score of subpopulation abundance vs DMSO median, subpopulation auxotrophic for HM; higher = larger share of this subpopulation than in DMSO controls; conditions: 10 µM; 24 h; SM minimal medium; subpopulation (auxotrophy): HM
How it was run: as §1

[8] = tested on: Saccharomyces cerevisiae BY4741 SeMeCo community; assay: z-score of subpopulation abundance vs DMSO median, subpopulation auxotrophic for HU; higher = larger share of this subpopulation than in DMSO controls; conditions: 10 µM; 24 h; SM minimal medium; subpopulation (auxotrophy): HU
How it was run: as §1

[9] = tested on: Saccharomyces cerevisiae BY4741 SeMeCo community; assay: z-score of subpopulation abundance vs DMSO median, subpopulation auxotrophic for UM; higher = larger share of this subpopulation than in DMSO controls; conditions: 10 µM; 24 h; SM minimal medium; subpopulation (auxotrophy): UM
How it was run: as §1

[10] = tested on: Saccharomyces cerevisiae BY4741 SeMeCo community; assay: z-score of subpopulation abundance vs DMSO median, subpopulation auxotrophic for HL; higher = larger share of this subpopulation than in DMSO controls; conditions: 10 µM; 24 h; SM minimal medium; subpopulation (auxotrophy): HL
How it was run: as §1

[11] = tested on: Saccharomyces cerevisiae BY4741 SeMeCo community; assay: z-score of subpopulation abundance vs DMSO median, subpopulation auxotrophic for HLU; higher = larger share of this subpopulation than in DMSO controls; conditions: 10 µM; 24 h; SM minimal medium; subpopulation (auxotrophy): HLU
How it was run: as §1

[12] = tested on: Saccharomyces cerevisiae BY4741 SeMeCo community; assay: z-score of subpopulation abundance vs DMSO median, subpopulation auxotrophic for HUM; higher = larger share of this subpopulation than in DMSO controls; conditions: 10 µM; 24 h; SM minimal medium; subpopulation (auxotrophy): HUM
How it was run: as §1

[13] = tested on: Saccharomyces cerevisiae BY4741 SeMeCo community; assay: z-score of subpopulation abundance vs DMSO median, subpopulation auxotrophic for HLUM; higher = larger share of this subpopulation than in DMSO controls; conditions: 10 µM; 24 h; SM minimal medium; subpopulation (auxotrophy): HLUM
How it was run: as §1

[14] = tested on: Saccharomyces cerevisiae BY4741 SeMeCo community; assay: z-score of subpopulation abundance vs DMSO median, subpopulation auxotrophic for LM; higher = larger share of this subpopulation than in DMSO controls; conditions: 10 µM; 24 h; SM minimal medium; subpopulation (auxotrophy): LM
How it was run: as §1

[15] = tested on: Saccharomyces cerevisiae BY4741 SeMeCo community; assay: z-score of subpopulation abundance vs DMSO median, subpopulation auxotrophic for LUM; higher = larger share of this subpopulation than in DMSO controls; conditions: 10 µM; 24 h; SM minimal medium; subpopulation (auxotrophy): LUM
How it was run: as §1

[16] = tested on: Saccharomyces cerevisiae BY4741 SeMeCo community; assay: z-score of subpopulation abundance vs DMSO median, subpopulation auxotrophic for HLM; higher = larger share of this subpopulation than in DMSO controls; conditions: 10 µM; 24 h; SM minimal medium; subpopulation (auxotrophy): HLM
How it was run: as §1

SMILES	mean cell size [1]	z-score of prototroph abundance [2]	z-score of subpopulation abundance [3]	z-score of subpopulation abundance [4]	z-score of subpopulation abundance [5]	z-score of subpopulation abundance [6]	z-score of subpopulation abundance [7]	z-score of subpopulation abundance [8]	z-score of subpopulation abundance [9]	z-score of subpopulation abundance [10]	z-score of subpopulation abundance [11]	z-score of subpopulation abundance [12]	z-score of subpopulation abundance [13]	z-score of subpopulation abundance [14]	z-score of subpopulation abundance [15]	z-score of subpopulation abundance [16]
Nc1nc(N)c2nc(-c3ccccc3)c(N)nc2n1 [Triamterene]	12.6 ± 0.17	3.28	3.9	-8.02	2.44	-7.06	3.53	-7.52	-9.3	3.45	-3.55	-6.05	-1.58	–	–	–
C/C=C\c1ccc(O)c(OC)c1 [Isoeugenol]	12.02 ± 0.031	-0.36	0.4	0.4	-0.8	-0.07	0.2	-0.46	1.01	-0.5	0.2	0.5	0.03	0.87	0.33	–
Clc1ccc(CCC(Cn2ccnc2)Sc2c(Cl)cccc2Cl)cc1 (configuration not stated) [Butoconazole nitrate]	12.5 ± 0.15	-7.6	-1.91	1.85	–	1.13	1.46	13.3	0.67	–	12.5	–	–	-0.84	0.2	20.2
CC(C)c1c(C(=O)Nc2ccccc2)c(-c2ccccc2)c(-c2ccc(F)cc2)n1CC[C@@H](O)C[C@@H](O)CC(=O)O [Atorvastatin]	11.1 ± 0.15	-2.62	1.5	0.32	6.46	1.58	2.44	2.62	–	5.39	1.73	2.1	0.49	-0.19	0.92	–
O=C1c2cccc3c2[C@H](CCC3)CN1[C@@H]1CN2CCC1CC2 [Palonosetron]	12.2 ± 0.14	-0.11	-0.81	-0.35	–	-0.39	-0.24	-0.06	0.49	–	-0.63	–	-0.4	–	0.34	-0.49
CC(=O)OC1CC2(C)C(CC(O)C3C4(C)CCC(O)C(C)C4CCC32C)C1=C(CCC=C(C)C)C(=O)O (configuration not stated) [Fusidine]	–	-1.01	2.4	-1.39	–	1.02	–	0.13	-0.42	2.33	1.57	0.82	0.71	2.09	1.09	1.22
CC(=O)OCC1=C(C(=O)O)N2C(=O)[C@@H](NC(=O)Cc3cccs3)[C@H]2SC1 [Cephalothin]	12.7 ± 0.19	0.3	-0.16	-1.22	0.18	–	1.49	-0.81	-0.2	-0.42	-0.21	-0.69	–	0.02	-0.19	0.05
C[N+](C)(C)CCO.[Cl-] [Choline Chloride]	12 ± 0.25	0.21	–	0.8	-0.8	0.54	-1.2	-0.41	0.32	-0.62	-0.27	–	-0.62	–	0.75	-0.83
CN(C)CCCN1c2ccccc2Sc2ccc(Cl)cc21 [Chlorpromazine HCl]	12.3 ± 0.24	-0.29	-0.35	0.63	-0.33	-0.32	0.19	-0.02	0.5	-0.55	-0.85	–	0.29	0.96	–	0.11
COc1cc(O)c(C(=O)Nc2nc(C(=O)NCCN(C(C)C)C(C)C)cs2)cc1OC [Acotiamide hydrochloride]	12.4 ± 0.15	-0.4	-0.26	0.89	0.42	0.52	0.26	–	0.4	-0.16	0.19	–	-0.39	-0.2	-0.38	–
NC(=O)c1ncn([C@@H]2O[C@H](CO)[C@@H](O)[C@H]2O)n1 [Ribavirin]	12.45 ± 0.12	-0.16	-0.43	1.52	–	0.48	-0.41	0.42	0.53	-0.89	-0.19	–	-0.37	-0.41	0.09	-0.6
CC(=O)NC[C@H]1CN(c2ccc(N3CCOCC3)c(F)c2)C(=O)O1 [Linezolid]	–	-0.12	–	1.39	-0.56	0.78	-0.27	-0.11	0.29	-0.58	0.07	0.01	-0.36	–	-0.15	-0.75
O=C(O)c1cccnc1Nc1cccc(C(F)(F)F)c1 [Niflumic acid]	12.9 ± 0.17	-0.15	-0.68	0.51	-0.77	–	-0.03	-0.46	-0.28	-0.39	-0.64	-0.49	-0.43	-0.15	–	0.59
C[N+]1(C)CCC(OC(=O)C(O)(c2ccccc2)C2CCCC2)C1 (configuration not stated) [Glycopyrrolate]	12.32 ± 0.11	-0.59	-0.73	1.42	-0.58	0.76	-0.21	0.57	1.58	-0.5	-0.14	0.23	-0.01	-0.6	0.56	–
Clc1ccc(C(Cn2ccnc2)OCc2c(Cl)cccc2Cl)c(Cl)c1 (configuration not stated) [Isoconazole nitrate]	12.1 ± 0.18	-7.83	-3.43	2.14	21	–	–	11.7	5.43	3.07	2.86	4.65	9.4	-1.59	-0.77	13.3
Cc1nnc(SCC2=C(C(=O)O)N3C(=O)[C@@H](NC(=O)Cn4cc(Cl)c(=O)c(Cl)c4)[C@H]3SC2)s1 [Cefazedone]	–	0.73	–	-0.01	-0.61	-0.24	0.02	-0.74	-0.27	-1.2	-1.4	0.05	-0.54	-0.95	-1.02	-0.49
